Data as given in PubChem BioAssay (NCI).
The panel holds about 83,000 compounds, 20% with a hit somewhere; the sample as a whole holds those more often.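 How to read the values: 0–100, growth inhibition (40 = 60% inhibited); 0, no net growth; -100 to 0, cell death (-40 = 40% of starting cells died; -100 = all dead).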 Unmarked numbers belong to inactive results. Active and inactive are the calls of the source. The calls were made as follows: active = growth percent below 10; inactive = the rest.

What was measured:
Assay in all cases: NCI-60 one-dose screen, 48 h (100 = growth as untreated, 0 = no growth, -100 = all killed)
RPMI-8226 leukemia = settings: 10 µM unless noted
OVCAR-8 ovarian = settings: 10 µM unless noted
OVCAR-5 ovarian = settings: 10 µM unless noted
SK-OV-3 ovarian = settings: 10 µM unless noted
IGROV1 ovarian = settings: 10 µM unless noted
OVCAR-3 ovarian = settings: 10 µM unless noted
HS 578T breast = settings: 10 µM unless noted
NCI/ADR-RES ovarian = settings: 10 µM unless noted
T-47D breast = settings: 10 µM unless noted
BT-549 breast = settings: 10 µM unless noted
MDA-MB-435 melanoma = settings: 10 µM unless noted
SW-620 colon = settings: 10 µM unless noted
MCF7 breast = settings: 10 µM
HCT-116 colon = settings: 10 µM unless noted
HCC-2998 colon = settings: 10 µM unless noted
KM12 colon = settings: 10 µM unless noted
OVCAR-4 ovarian = settings: 10 µM unless noted

Row | Structure (SMILES) | growth (RPMI-8226 leukemia) | growth (OVCAR-8 ovarian) [%] | growth (OVCAR-5 ovarian) [%] | growth (SK-OV-3 ovarian) [%] | growth (IGROV1 ovarian) [%] | growth (OVCAR-3 ovarian) | growth (HS 578T breast) [%] | growth (NCI/ADR-RES ovarian) | growth (T-47D breast) [%] | growth (BT-549 breast) | growth (MDA-MB-435 melanoma) | growth (SW-620 colon) [%] | growth (MCF7 breast) | growth (HCT-116 colon) | growth (HCC-2998 colon) [%] | growth (KM12 colon) [%] | growth (OVCAR-4 ovarian) [%]
1 | CC1CCCCN1CCCNC(=O)c1ccc2c(c1)sc1nc(-c3ccc(F)cc3)cn12 (stereo not drawn) | 86% | 105 | 100 | 99.7 | 93.8 | 105% | 98.5 | 87.6% | 93.4 | 91% | 109% | 105 | 99.5% | 89.7% | 88.7 | 101 | 
2 | CCCCCCCCCCCCCCn1cc(C2=C(c3coc4ccc(OC)cc34)C(=O)NC2=O)c2ccccc21 | 122% | 91.8 | 93.8 |  | 81.6 | 102% | 98.5 |  | 96.2 | 91.1% | 97.6% | 89.2 | 88.5% | 78% | 104 | 98 | 102
3 | O=C(CSc1ccc2nnc(-c3cccc(F)c3)n2n1)Nc1ccc2c(c1)OCO2 | 52.3% | 53.4 | 113 | 100 | 54.8 | 48.3% | 76.4 | 48.4% | 56.2 | 88.3% | 89.5% | 92.8 | 36.4% | 62.1% | 109 | 73.5 | 
4 | CCCCC1CCc2cccc3c(SCC(=O)N(C)c4ccc(Cl)cc4)cc[n+]1c23 (stereo not drawn) | 110% | 113 | 116 |  | 121 | 108% | 116 |  | 104 | 115% | 103% | 106 | 99.1% | 102% | 114 | 108 | 107
5 | CCOC(=O)c1cc2c(n1Cc1cc(OC)c(OC)c(OC)c1)-c1oncc1CCC2 | 16.8% | 16.6 | 56.2 | 11.2 | 33.3 | -22% (active) | 18.2 | 3.55% (active) | 74 | 31.9% | -53.9% (active) | 21.5 | 7.45% (active) | 8.98% (active) | 17.2 | 28.4 | 
6 | Brc1ccc(Oc2ccc(Nc3ncnc4onc(-c5ccccc5)c34)cc2)cc1 | 90.3% | 97.8 | 105 |  | 96.5 | 119% | 96.8 |  | 77.8 | 102% | 99.9% | 100 | 86.1% | 97.5% | 95.5 | 99.6 | 88.2
7 | CCOc1ccc(-c2nonc2NC(=O)c2cccc(C)c2)cc1OCC | 9.09% (active) | 79.5 | 89.4 | 96.2 | 68.3 | 68.1% | 85.4 | 67.5% | 84.3 | 66.8% | 51.7% | 61.8 | 60.3% | 47.2% | 81.8 |  | 
8 | O=C(Nc1ccsc1C(=O)NC1CCCCC1)c1ccc(F)cc1 | 70% | 102 | 98.3 | 101 | 90.7 | 111% | 105 |  | 102 | 113% | 110% | 92.5 | 90.6% | 76% | 97 | 107 | 
9 | C=C(C)CCC(C)N1CCC(N2CCC(C(=O)NCCc3ccccc3)CC2)CC1 (stereo not drawn) | 4.75% (active) | 75.6 | 92.2 | 52.9 | 69.5 | -15.2% (active) | 56.6 | 59.9% | 60.9 | 64.5% | -18.5% (active) | 45.2 | 9.23% (active) | 17.6% | 131 | 24.8 | 
10 | CCCCc1ccc(NS(=O)(=O)c2cc3c4c(c2)CCN4C(=O)CC3)cc1 | 21.9% | 15.9 | 52.5 | 30.8 | 11.3 | 32.2% | 47.8 | 7.47% (active) | 25.4 | 0.335% (active) | 29.6% | 25.3 | 16.2% | 13.4% | 19 | 21 | 
11 | CCN(CC)c1cc(C)c2cc(NC(=O)c3cccc(OC)c3)ccc2n1 | 7.5% (active) | 74.8 | 98.3 | 104 | 98.4 | 74.8% | 58.3 | 80.5% | 70.8 | 80.9% | 74.2% | 64.9 | 73.1% | 70.1% | 91.3 | 88.5 | 
12 | COc1ccccc1N1CCN(C(CNS(=O)(=O)c2ccc(Cl)cc2)c2cccnc2)CC1 (stereo not drawn) | 27.5% | 100 | 113 | 108 |  | 75.4% | 88.3 | 93.9% | 102 | 84.9% | 86.6% | 101 | 78.3% | 82.6% | 88 | 61.4 | 
13 | Cc1ccc(CN2CCC(C(=O)Nc3ccc(-c4cc5ccccc5[nH]4)cc3)CC2)o1 | 20.5% | 53.3 | 98.1 | 107 | 61 | 49.4% | 67 | 44.3% | 92.1 | 72.5% | 58.9% | 66 | 64.1% | 49.9% | 79.4 | 24.4 | 
14 | FC(F)(F)c1cccc(CNC2CCN(CCc3ccccc3)CC2)c1 | -10.3% (active) | 79.5 | 84.6 | 81.2 | 61.9 | 64.7% | 88.1 | 65.2% | 86.7 | 96.4% | 43.6% | 63 | 74.9% | 31.3% | 19.5 | 70.2 | 
